Compounds with a hit are over-represented: about 1.6% of the library has one in this group of screens.
A1 inh: inhibitors of the anti-apoptotic protein A1, read as caspase activation | MEF A1-2A-BIM cells, Caspase-Glo 3/7 luminescence, 3 h; percent of clofoctol response, vehicle zero | caspase activation, % (no concentration beside the values) | 0.066% of 330,000 active | AID 2462;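 active = over half of replicate activation scores above 10%, or exactly half above 10 with the replicate mean above 10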
B2AR ag: human beta-2 adrenergic receptor agonism by FAP. P07550. Am2.2-beta2AR cells, FAP receptor internalization, flow cytometry. response, % (no concentration beside the values). 0.43% of 340,000 active;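 active = response above a set limit, near 3 SD of response in nonfluorescent compounds, cut at about 42% in these data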
dFosB activator: mouse delta FosB homodimer activation; activation, % at 25 µM; P13346; purified delta FosB, TAMRA-CDK5 oligo fluorescence polarization; percent of positive-control signal above neutral wells; 0.99% of 340,000 active;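 active = mean activation above about 17%, with every replicate also reaching it, limit read from the data, passing the limit was not always enough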
Target sequence (P13346 whole entry, looked up): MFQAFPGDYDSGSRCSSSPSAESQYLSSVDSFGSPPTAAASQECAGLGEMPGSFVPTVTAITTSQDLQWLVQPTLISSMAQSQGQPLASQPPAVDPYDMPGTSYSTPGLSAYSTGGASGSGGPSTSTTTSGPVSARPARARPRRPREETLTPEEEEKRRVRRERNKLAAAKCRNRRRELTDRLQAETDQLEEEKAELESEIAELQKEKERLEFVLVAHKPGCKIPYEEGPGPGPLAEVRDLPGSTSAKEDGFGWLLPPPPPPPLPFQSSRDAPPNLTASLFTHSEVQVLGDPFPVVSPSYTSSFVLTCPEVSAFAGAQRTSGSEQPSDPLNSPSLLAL
Dyrk1A ADPGlo: Dyrk1A (rat) kinase inhibition; Q63470; inhibition, % at 12.5 µM; AID 504441; ADP-Glo luminescence, NFATc1 peptide; 0.43% of 310,000 active; in the data active = inhibition above about 50%
Beta2AR ag CP1: agonists of human beta-2 adrenergic receptor. shares compounds with B2AR ag. 25% of 1,100 active. AID 540358. percent response (surface receptor), % at 10 µM. Am2.2-beta2AR cells, FAP surface receptor, flow cytometry; stronger effect = lower value;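 active = surface receptor percent response at or below 58%, roughly 3 SD from nonfluorescent compounds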
FAP fluor counter: fluorescence artifact in beta-2AR agonist FAP counterscreen; Am2.2 cells, FAP fluorogen flow cytometry; stronger effect = lower value; shares compounds with B2AR ag; calls only at 10 µM; 1,100 tested, under 10 active;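 active = percent response below a set limit in fluorescence channel 1 and below 50% in channel 8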
Each line names hits and unclear results; the compound was inactive in the other large screens (follow-up assays come after a bar, where shown); ! = a repeat was not active.

COc1cc(Cl)c(S(=O)(=O)NCCCn2ccnc2)cc1Cl	none
COc1ccc(/C=C/C(=O)c2ccc([N+](=O)[O-])o2)cc1OC	none (no result: B2AR ag, dFosB activator, Dyrk1A ADPGlo)
CCc1ccc(OCC(=O)Nc2ccc(-c3nc4ccccc4o3)c(O)c2)cc1	B2AR ag 93 | Beta2AR ag CP1 1.1 | FAP fluor counter inactive
COc1cc2c(cc1Cl)C(=O)C(F)(c1ccccc1)C(=O)N2 (stereo not drawn)	B2AR ag 81 | Beta2AR ag CP1 13 | FAP fluor counter inactive
COc1ccc(-c2cc(C(=O)N/N=C(\C)c3cccnc3)c3cc(C)ccc3n2)cc1OC	none
O=C(Nc1ccc(S(=O)(=O)Nc2ncccn2)cc1)C1=COCCO1	none (no result: Dyrk1A ADPGlo)
O=C(Cn1cc2c(n1)CCCC2)NCc1ccccn1	B2AR ag 100 | Beta2AR ag CP1 inactive | FAP fluor counter inactive
Cc1cc(OCc2cc(C(=O)N(C)CCCN3CCOCC3)no2)cc(C)c1Cl	none
Cc1ccc(C)c(S(=O)(=O)N2CCN(C(=O)C3CCN(C(=O)c4ccc(F)cc4)CC3)CC2)c1	B2AR ag 60 | Beta2AR ag CP1 inactive | FAP fluor counter inactive
CCCc1nc2oc3c(Cl)ncnc3c2c2c1CCCC2	B2AR ag 44 | Beta2AR ag CP1 inactive | FAP fluor counter inactive
CC(=O)Nc1cccc(NC(=O)C(=O)NCC(c2ccco2)N2CCc3ccccc32)c1 (stereo not drawn)	none
COc1ccc(/C(O)=C2\C(=O)C(=O)N(c3cc(C)on3)C2c2ccccc2OC)cc1 (stereo not drawn)	B2AR ag 50 | Beta2AR ag CP1 inactive | FAP fluor counter inactive
O=S(=O)(c1ccc(-c2n[nH]c(=S)o2)cc1)N1CCCC1	none
O=C(NCCS(=O)(=O)NCc1ccccc1Cl)c1ccccc1	none (no result: Dyrk1A ADPGlo)
Cc1ccc(Cl)cc1N1CCN(C(=O)Cc2c(C(=O)O)[nH]c3ccc(Cl)cc23)CC1	B2AR ag 75 | Beta2AR ag CP1 inactive | FAP fluor counter inactive
NS(=O)(=O)c1ccc(N=Cc2c(O)c3ccccc3oc2=O)cc1	none
CC(C)(C)c1cc(C(c2cccnc2)N2CCN(CCO)CC2)cc(C(C)(C)C)c1O (stereo not drawn)	A1 inh 25, B2AR ag 62 | Beta2AR ag CP1 57 | FAP fluor counter inactive
COc1ccc(CCNC(=O)CNC(=O)c2ccc(Br)o2)cc1OC	none
CC1(C)CC(=O)c2c(nc3ccccc3c2N)C1	none
COc1ccc(C(CCNCc2ccc(F)cc2)c2ccc(F)cc2)cc1 (stereo not drawn)	none | Beta2AR ag CP1 inactive | FAP fluor counter inactive
Cc1cnc(NC(=O)c2ccc(OCC3CCCO3)cc2)s1 (stereo not drawn)	none (no result: dFosB activator, Dyrk1A ADPGlo)
COc1cc(C(=O)NNC(=O)CCOc2cccc(Br)c2)cc(OC)c1OC	none
Cn1c(SCC(=O)NCC2CCCO2)ncc(C(=O)Nc2ccc(F)cc2)c1=O (stereo not drawn)	B2AR ag 46 | Beta2AR ag CP1 inactive | FAP fluor counter inactive
NC(=O)c1ccc(-n2nnnc2SCC(=O)Nc2ccc(N3CCOCC3)c(Cl)c2)cc1	none
O=S(=O)(c1ccccc1Cl)N1CCC(Cc2ccccc2)CC1	none
COc1ccc(OC)c(NC(=O)COc2ccc(Br)cc2)c1	B2AR ag 68 | Beta2AR ag CP1 inactive | FAP fluor counter inactive
O=C1C(O)CC2c3ccccc3CC3(CCCC3)N12 (stereo not drawn)	none | Beta2AR ag CP1 inactive | FAP fluor counter inactive
Cc1ccc(F)cc1NCC(=O)Nc1ccc(Br)cc1	B2AR ag 80 | Beta2AR ag CP1 inactive | FAP fluor counter inactive
COc1ccc(OCC(=O)Nc2cccc(-c3nc4ccccc4o3)c2)cc1	none
COc1ccc(C(CCNC(C)c2ccccc2)c2ccc(F)cc2)cc1 (stereo not drawn)	B2AR ag 42 | Beta2AR ag CP1 inactive | FAP fluor counter inactive
c1ccc(CSc2nnnn2-c2cccc3ccccc23)nc1	B2AR ag 43 | Beta2AR ag CP1 39 | FAP fluor counter inactive
CN(CCCN1CCOCC1)Cc1cn(C)nc1-c1ccccc1F	none | Beta2AR ag CP1 inactive | FAP fluor counter inactive
CN(CCCN1CCOCC1)C(=O)c1cc(COc2cccc(C(F)(F)F)c2)on1	B2AR ag 52 | Beta2AR ag CP1 inactive | FAP fluor counter inactive
COc1ccc(C(CCNCc2ccccc2)c2ccc(F)cc2)cc1 (stereo not drawn)	none | Beta2AR ag CP1 inactive | FAP fluor counter inactive
O=C1CCN(Cc2nnnn2CC2CCCO2)c2ccccc2N1 (stereo not drawn)	B2AR ag 42 | Beta2AR ag CP1 inactive | FAP fluor counter inactive
NN=C1c2ccccc2C(=O)C1C(=O)C(c1ccccc1)c1ccccc1 (stereo not drawn)	none (no result: A1 inh, Dyrk1A ADPGlo)
CCCc1nc2oc3c(NCCN(C)C)ncnc3c2c2c1CCCC2	none | Beta2AR ag CP1 inactive | FAP fluor counter inactive
Cc1cc(C(=O)N/N=C/c2cc(Br)c(Br)o2)n[nH]1	none
CCCc1nc2oc3c(NCCCN(C)C)ncnc3c2c2c1CCCC2	none (no result: Dyrk1A ADPGlo) | Beta2AR ag CP1 inactive | FAP fluor counter inactive
c1ccc(-c2nccc(-c3ccc(-n4cnc5ccccc54)cc3)n2)cc1	B2AR ag 71, dFosB activator 130 | Beta2AR ag CP1 inactive | FAP fluor counter inactive
O=C(c1ccc(F)cc1)N1CCC(C(=O)N2CCN(S(=O)(=O)c3cccc(F)c3)CC2)CC1	none
CC(C)c1ccc2c(c1)CC[C@H]1[C@](C)(CN)CCC[C@]21C	B2AR ag 50! (no result: A1 inh) | Beta2AR ag CP1 inactive | FAP fluor counter inactive
COc1cccc(CN(C(=O)c2ccccc2Br)C2CCS(=O)(=O)C2)c1 (stereo not drawn)	none
O=C(c1ccc(-n2cccn2)cc1)N1CCN(c2ncccc2C(F)(F)F)CC1	none
CC(C)Cc1nc2oc3c(NCC(C)O)ncnc3c2c2c1CCCC2 (stereo not drawn)	none (no result: Dyrk1A ADPGlo) | Beta2AR ag CP1 inactive | FAP fluor counter inactive
Cc1cccc2nc(COc3ccc4ccccc4c3Br)cn12	B2AR ag 98 | Beta2AR ag CP1 26 | FAP fluor counter inactive
COc1ccc(N2CCN(C(=O)CNC(=O)Cn3cnc4sc(C)c(C)c4c3=O)CC2)cc1	none
COc1ccc(C(OCC(O)CNC(C)c2ccccc2)c2ccc(OC)cc2)cc1 (stereo not drawn)	B2AR ag 51 | Beta2AR ag CP1 inactive | FAP fluor counter inactive
O=[N+]([O-])c1ccc(O)c(Nc2ncnc3ccccc23)c1	none
Cn1c(SCC(=O)NCC2CCCO2)ncc(C(=O)Nc2ccc(Cl)cc2)c1=O (stereo not drawn)	B2AR ag 75 | Beta2AR ag CP1 inactive | FAP fluor counter inactive
CC(=O)Nc1ccc(SCC(=O)Nc2ccccc2-c2ccccc2)cc1	none

Source: PubChem BioAssay
